# Measured values reported in PubChem BioAssay AID743326 (National Center for Advancing Translational Sciences (NCATS), 2014).
# A number with no mark means an inactive call. Calls of active or inactive are those of the source. The call rests on the fitted dose curve. Numbered stars: 1 amine (or outer) side, 2 acyl side, 3 side chain; on linkers, the order of the positions; unused ones are H or OH. Bridge positions count the residues as written; N and C are the ends. Square brackets hold non-standard residues; d marks the D form. Peptide text beside a SMILES is read from it. I, II: the chains in the order shown. Actinocin(9to1) = Cc1c2oc3c(C)ccc(C(=O)[*:1])c3nc-2c(C(=O)[*:2])c(N)c1=O; NMeV = CN[CH](C(=O)O)C(C)C; Orn = NCCC[C@H](N)C(=O)O; Sar = CNCC(=O)O
# Assay: qHTS profiling of Chloroquine Analogs as inhibitors of Plasmodium falciparum (DD2) proliferation
# Conditions: Potency: Plasmodium falciparum Dd2 proliferation inhibition; series mostly up to 28.7 µM; activity change, negative = inhibition: at the top concentration
# Description: Plasmodium falciparum is a virulent malarial parasite that kills 1-2 million people worldwide each year. Transmitted by mosquitoes, the sporozoite form of the parasite enters the blood stream to infect hepatocytes, where they become merozoites that infect red blood cells (erythrocytes). Within erythrocytes, merozoites begin a […] cycle of growth and division, after which the parasite is released to infect new red blood cells. Gametocytes, which form within erythrocytes as well, circulate in the bloodstream and are ingested by the mosquito, thereby completing the life cycle. To profile malarial isolates for differential chemical responses and to identify inhibitors of malarial growth, an assay that measures P. falciparum growth and replication within erythrocytes was employed. This assay uses a DNA binding fluorescent dye (SYBR Green) to detect parasite DNA following cell lysis. Because mature erythrocytes lack DNA, only Plasmodium-derived DNA is detected.
# The SYBR Green viability assay was adapted from a method described previously (Plouffe et al., 2008). For screening 3 ul culture medium was dispensed into 1536 well black clear bottom plates (Aurora Biotechnologies) using a Multidrop Combi (Thermo Fisher Scientific Inc.), 23 nL compounds in DMSO were added by a pin tool (Kalypsys), and 5 ul of erythrocytes infected with P. falciparum (0.3% parasitemia, 2.5% hematocrit final concentration) were added. The plates were incubated at 37 C in a humidified incubator in 5% CO2 for 72 h, and 2 ul lysis buffer (20 mM Tris HCl, 10 mM EDTA, 0.16% saponin, 1.6% triton X, 10X SYBR Green I supplied as 10,000X […] by Invitrogen) was added to each well. The plates were mixed for 25 sec with gentle shaking and incubated overnight at room temperature in the dark. The following morning, fluorescence intensity at 485(14) nm excitation and 535(25) nm emission wavelengths was measured on an EnVision (Perkin Elmer) plate reader. Plate reads were normalized relative to the control inhibitor (0.29 uM artemisinin) and vehicle (DMSO) wells present on each plate and then corrected by an algorithm using vehicle-only control plates at the beginning and end of the compound plate stack.
SMILES,"activity change, negative = inhibition",Potency
C#C[C@]1(O)CC[C@@H]2[C@H]3CCC4=CC(=O)CC[C@H]4[C@H]3C(=C)C[C@@]21CC,-96.6%,
COc1cc2c(cc1C(F)(F)F)N(C(=O)Nc1cc(F)cc(-c3cccnc3)c1)CC2,177%,
CCCC(=O)O[C@]1(C(=O)CCl)[C@H](C)C[C@@H]2[C@H]3CCC4=CC(=O)C=C[C@]4(C)[C@@]3(F)C(=O)C[C@@]21C,173%,
CC[C@@H](C)[C@H]1O[C@]2(CC[C@H]1C)C[C@@H]1C[C@@H](CC=C(C)[C@@H](O[C@H]3C[C@H](OC)[C@@H](O[C@H]4C[C@H](OC)[C@@H](O)[C@H](C)O4)[C@H](C)O3)[C@@H](C)C=CC=C3CO[C@@H]4[C@H](O)C(C)=C[C@@H](C(=O)O1)[C@]34O)O2,-103%,
CN1C[C@H](C(=O)N[C@]2(C)O[C@@]3(O)[C@@H]4CCCN4C(=O)[C@H](Cc4ccccc4)N3C2=O)C[C@@H]2c3cccc4[nH]cc(c34)C[C@H]21,180%,
C[C@H]1c2cccc(O)c2C(O)=C2C(=O)[C@]3(O)C(O)=C(C(N)=O)C(=O)[C@@H](N(C)C)[C@@H]3[C@@H](O)[C@@H]21,-96.4%,
CC(C)N=C(N)N=C(N)Nc1ccc(Cl)cc1,190%,
CN1CCN(CCCN2c3ccccc3Sc3ccc(S(=O)(=O)N(C)C)cc32)CC1,,1140 nM (active)
Cc1cccc(C)c1OCC(=O)N[C@@H](Cc1ccccc1)[C@@H](O)C[C@H](Cc1ccccc1)NC(=O)[C@H](C(C)C)N1CCCNC1=O,-98.3%,
COCC(=O)O[C@]1(CCN(C)CCCc2nc3ccccc3[nH]2)CCc2cc(F)ccc2[C@@H]1C(C)C,-101%,
CN1CC[C@H](CN2c3ccccc3Sc3ccccc32)C1,-70.9%,
C[C@@H]1CC[C@H]2[C@@H](C)C(=O)O[C@@H]3OC4(C)CC[C@@H]1C32OO4 (some centres not stated),171% [at 57.5 µM],
C[C@@H]1CCC2[C@@H](C)[C@@H](O)O[C@@H]3O[C@@]4(C)CC[C@@H]1[C@@]23OO4 (some centres not stated),-102%,
CCN(CC)CCOc1ccc2c(=O)c3ccc(Cl)cc3n(CCN(CC)CC)c2c1,,1330 nM (active)
Clc1ccc(COC(Cn2ccnc2)c2ccc(Cl)cc2Cl)c(Cl)c1 (configuration not stated),-98.7% [at 14.2 µM],
C[C@@H]1[C@@H](CC(C[C@H]2O[C@@H]3O[C@]4(C)CC[C@@H]5[C@H](C)CC[C@@H]([C@H]2C)[C@@]35OO4)C[S+](=O)([O-])c2ccc(COC(=O)N(C)C)cc2)O[C@@H]2O[C@]3(C)CC[C@H]4[C@H](C)CC[C@@H]1[C@@]24OO3 (some centres not stated),-102%,
CNCCCCOc1ccccc1Cc1ccccc1,206%,
CO[C@H]1O[C@@H]2O[C@@]3(C)CC[C@@H]4[C@@H](C)CC[C@@H]([C@H]1C)[C@@]24OO3,172%,
CCOc1ccccc1O[C@H](c1ccccc1)[C@H]1CNCCO1,201%,

SMILES,"activity change, negative = inhibition",Potency
"Cc1c2oc3c(C)ccc(C(=O)NC4C(=O)NC(C(C)C)C(=O)N5CCCC5C(=O)N(C)CC(=O)N(C)C(C(C)C)C(=O)OC4C)c3nc-2c(C(=O)NC2C(=O)NC(C(C)C)C(=O)N3CCCC3C(=O)N(C)CC(=O)N(C)C(C(C)C)C(=O)OC2C)c(N)c1=O (configuration not stated) (I: TVP[Sar][NMeV] / II: TVP[Sar][NMeV]; ester I:1-I:C, II:1-II:C; linker I:N-II:N via Actinocin(9to1); configuration not given here)",,2.4 nM (active)
CCCCN(CCCC)CC(O)c1cc(Cl)cc2c1-c1ccc(Cl)cc1C2=Cc1ccc(Cl)cc1 (configuration not stated),164%,
CN(C)c1ccc2nc3ccc(=[N+](C)C)cc-3sc2c1,,6.9 nM (active)
CN([C@@H](Cc1ccc(OS(=O)(=O)c2cccc3cnccc23)cc1)C(=O)N1CCN(c2ccccc2)CC1)S(=O)(=O)c1cccc2cnccc12,200%,
Cn1cncc1[C@@](N)(c1ccc(Cl)cc1)c1ccc2c(c1)c(-c1cccc(Cl)c1)cc(=O)n2C,193%,
C[C@H]1[C@@H](OC(=O)CCC(=O)O)O[C@@H]2OC3(C)CC[C@H]4[C@H](C)CC[C@@H]1[C@@]24OO3,-102%,
Cc1nc2c(C#N)cccc2n1-c1ccc(C(=O)NC2CC2)s1,179%,
CC(C)C[C@@H]1NC(=O)[C@H](CCCN)NC(=O)[C@H](C(C)C)NC(=O)[C@@H]2CCCN2C(=O)[C@@H](Cc2ccccc2)NC(=O)[C@H](CC(C)C)NC(=O)[C@H](CCCN)NC(=O)[C@H](C(C)C)NC(=O)[C@@H]2CCCN2C(=O)[C@@H](Cc2ccccc2)NC1=O (cyclo(V[Orn]L[dF]PV[Orn]L[dF]P)),,0.7 nM (active)
CCCC[C@@H]1C[C@@H](C(=O)NC([C@H](C)Cl)[C@H]2O[C@H](S)[C@H](O)[C@@H](O)[C@@H]2O)N(C)C1 (some centres not stated),-73.3%,
O=C(C[C@@H]1NCCC[C@@H]1O)Cn1cnc2ccccc2c1=O,-101%,
NC(=NCc1ccccc1)NC(=O)c1nc(Cl)c(N)nc1N,-94.1%,
O=C1C(=O)c2ccccc2C(O)=C1C1CCC(c2ccc(Cl)cc2)CC1 (configuration not stated),-99.4%,
O=C(Nc1ccc(Cl)cc1)Nc1ccc(Cl)c(Cl)c1,176%,
C[C@H]1[C@@H](CCC(=O)Nc2ccc(F)cc2)O[C@@H]2O[C@]3(C)CC[C@@H]4[C@H](C)CC[C@@H]1[C@@]24OO3,203%,
CC(C)(C)c1cc(O)c(CN)c(C(C)(C)C)c1,180%,
CN(C)CCOC(c1ccccc1)c1ccccc1,,1500 nM (active)
O=CN(O)CCCP(=O)(O)O,-91.1%,
COc1cc2c(Nc3ccc(NC(=O)c4ccccc4)cc3)ncnc2cc1OCCCN1CCOCC1,,749 nM (active)
